Out of some 5,500 compounds screened, about 2,000 (36%) were called active. Another 18% or so got no clear call; they are omitted. Cut-off read from the data, not from the text of the source: active = normalized growth mostly below about 0.91 (no sharp cut-off); inconclusive = no clear call, values can overlap the other calls; inactive = mostly above about 0.92. The list shows a part of the results.
Assay: chemical genetic growth profiling, strain panel (AID 1159580);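 note: tested at 20 µM; growth read once vehicle control cultures reached saturation at 30 °C; 1 = growth at the plate median or of vehicle wells; lower values mean less growth of the strain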
Settings: growth OD

Measured: normalized growth

Cc1ccccc1N1C(=O)c2cc(S(N)(=O)=O)c(Cl)cc2NC1C (stereo not drawn)
inactive: S. cerevisiae deletion strains, locus YKL009W, strain mrt4, stronger effect = lower value 1.01 | S. cerevisiae deletion strains, locus YKL068W, stronger effect = lower value 0.982 | S. cerevisiae deletion strains, locus YKL085W, strain MDH1 (second series), stronger effect = lower value 1.03 | S. cerevisiae deletion strains, locus YKL085W, strain MDH1, stronger effect = lower value 1.03 | S. cerevisiae deletion strains, locus YKL160W, strain elf1, stronger effect = lower value 0.969 | S. cerevisiae deletion strains, locus YKL190W, strain CNB1, stronger effect = lower value 0.994 | S. cerevisiae deletion strains, locus YKR001C, strain vps1, stronger effect = lower value 0.988 | S. cerevisiae deletion strains, locus YKR026C, strain gcn3, stronger effect = lower value 0.94 | S. cerevisiae deletion strains, locus YKR091W, strain srl3, stronger effect = lower value 0.984 | S. cerevisiae deletion strains, locus YLL001W, strain dnm1, stronger effect = lower value 0.969 | S. cerevisiae deletion strains, locus YLL026W, stronger effect = lower value 1 | S. cerevisiae deletion strains, locus YLL041C, strain sdh2, stronger effect = lower value 0.988 | S. cerevisiae deletion strains, locus YLR027C, strain aat2, stronger effect = lower value 0.987 | S. cerevisiae deletion strains, locus YLR039C, strain RIC1, stronger effect = lower value 0.974 | S. cerevisiae deletion strains, locus YLR058C, strain SHM2, stronger effect = lower value 0.987 | S. cerevisiae deletion strains, locus YLR102C, strain apc9, stronger effect = lower value 0.989 | S. cerevisiae deletion strains, locus YLR113W, strain HOG1, stronger effect = lower value 0.985 | S. cerevisiae deletion strains, locus YLR221C, strain rsa3, stronger effect = lower value 0.986 | S. cerevisiae deletion strains, locus YLR258W, strain gsy2, stronger effect = lower value 0.969 | S. cerevisiae deletion strains, locus YLR262C, strain YPT6 (second series), stronger effect = lower value 0.96 | S. cerevisiae deletion strains, locus YLR262C, strain YPT6, stronger effect = lower value 1.01 | S. cerevisiae deletion strains, locus YLR268W, strain sec22, stronger effect = lower value 0.995 | S. cerevisiae deletion strains, locus YLR320W, strain mms22, stronger effect = lower value 1.04 | S. cerevisiae deletion strains, locus YLR330W, strain CHS5, stronger effect = lower value 0.99 | S. cerevisiae deletion strains, locus YLR342W, strain FKS1 (second series), stronger effect = lower value 0.971 | S. cerevisiae deletion strains, locus YLR342W, strain FKS1, stronger effect = lower value 0.983 | S. cerevisiae deletion strains, locus YLR357W, strain rsc2, stronger effect = lower value 0.949 | S. cerevisiae deletion strains, locus YLR370C, strain arc18, stronger effect = lower value 0.98 | S. cerevisiae deletion strains, locus YLR371W, strain rom2, stronger effect = lower value 0.993 | S. cerevisiae deletion strains, locus YLR384C, strain iki3, stronger effect = lower value 0.961 | S. cerevisiae deletion strains, locus YLR418C, strain cdc73, stronger effect = lower value 0.98 | S. cerevisiae deletion strains, locus YML016C, strain PPZ1, stronger effect = lower value 0.985 | S. cerevisiae deletion strains, locus YML032C, strain rad52, stronger effect = lower value 0.994 | S. cerevisiae deletion strains, locus YML120C, strain ndi1, stronger effect = lower value 1 | S. cerevisiae deletion strains, locus YML124C, strain tub3, stronger effect = lower value 0.978 | S. cerevisiae deletion strains, locus YMR058W, strain fet3, stronger effect = lower value 0.988 | S. cerevisiae deletion strains, locus YMR078C, strain ctf18, stronger effect = lower value 0.984 | S. cerevisiae deletion strains, locus YMR125W, strain sto1, stronger effect = lower value 0.921 | S. cerevisiae deletion strains, locus YMR129W, stronger effect = lower value 0.997 | S. cerevisiae deletion strains, locus YMR205C, strain PFK2, stronger effect = lower value 0.982 | S. cerevisiae deletion strains, locus YMR223W, strain ubp8, stronger effect = lower value 0.993 | S. cerevisiae deletion strains, locus YMR231W, strain pep5, stronger effect = lower value 0.974 | S. cerevisiae deletion strains, locus YMR263W, strain SAP30, stronger effect = lower value 1.01 | S. cerevisiae deletion strains, locus YMR307W, strain GAS1, stronger effect = lower value 0.888 | S. cerevisiae deletion strains, locus YNL067W, strain RPL9B, stronger effect = lower value 1.01 | S. cerevisiae deletion strains, locus YNL071W, strain lat1, stronger effect = lower value 1.01 | S. cerevisiae deletion strains, locus YNL128W, strain TEP1, stronger effect = lower value 0.97 | S. cerevisiae deletion strains, locus YNL183C, strain NPR1, stronger effect = lower value 0.93 | S. cerevisiae deletion strains, locus YNL209W, strain ssb2, stronger effect = lower value 0.994 | S. cerevisiae deletion strains, locus YNL233W, strain BNI4, stronger effect = lower value 1.01 | S. cerevisiae deletion strains, locus YNL248C, strain rpa49, stronger effect = lower value 0.909 | S. cerevisiae deletion strains, locus YNL250W, strain rad50, stronger effect = lower value 0.98 | S. cerevisiae deletion strains, locus YNL271C, strain bni1, stronger effect = lower value 0.983 | S. cerevisiae deletion strains, locus YNL298W, strain CLA4, stronger effect = lower value 0.996 | S. cerevisiae deletion strains, locus YNL307C, strain MCK1, stronger effect = lower value 0.996 | S. cerevisiae deletion strains, locus YNL322C, strain KRE1 (second series), stronger effect = lower value 0.98 | S. cerevisiae deletion strains, locus YNR049C, strain mso1, stronger effect = lower value 0.992 | S. cerevisiae deletion strains, locus YNR052C, strain pop2, stronger effect = lower value 0.995 | S. cerevisiae deletion strains, locus YOL006C, strain TOP1, stronger effect = lower value 0.997 | S. cerevisiae deletion strains, locus YOL012C, strain htz1 0.785 | S. cerevisiae deletion strains, locus YOL147C, strain pex11, stronger effect = lower value 0.987 | S. cerevisiae deletion strains, locus YOR001W, strain rrp6, stronger effect = lower value 0.957 | S. cerevisiae deletion strains, locus YOR061W, strain CKA2, stronger effect = lower value 0.993 | S. cerevisiae deletion strains, locus YOR069W, strain VPS5, stronger effect = lower value 0.986 | S. cerevisiae deletion strains, locus YOR070C, strain gyp1, stronger effect = lower value 0.999 | S. cerevisiae deletion strains, locus YOR080W, strain dia2, stronger effect = lower value 0.961 | S. cerevisiae deletion strains, locus YOR083W, strain WHI5, stronger effect = lower value 0.986 | S. cerevisiae deletion strains, locus YOR106W, strain vam3, stronger effect = lower value 0.957 | S. cerevisiae deletion strains, locus YOR136W, strain idh2, stronger effect = lower value 0.99 | S. cerevisiae deletion strains, locus YOR144C, strain elg1, stronger effect = lower value 0.987 | S. cerevisiae deletion strains, locus YOR184W, strain ser1, stronger effect = lower value 1.01 | S. cerevisiae deletion strains, locus YOR231W, strain MKK1, stronger effect = lower value 0.974 | S. cerevisiae deletion strains, locus YOR265W, strain rbl2, stronger effect = lower value 0.995 | S. cerevisiae deletion strains, locus YOR270C, strain vph1, stronger effect = lower value 0.938 | S. cerevisiae deletion strains, locus YOR290C, strain snf2, stronger effect = lower value 0.995 | S. cerevisiae deletion strains, locus YOR316C, strain cot1, stronger effect = lower value 0.983 | S. cerevisiae deletion strains, locus YPL051W, strain arl3, stronger effect = lower value 1.01 | S. cerevisiae deletion strains, locus YPL078C, strain atp4, stronger effect = lower value 0.957 | S. cerevisiae deletion strains, locus YPL106C, strain sse1, stronger effect = lower value 0.956 | S. cerevisiae deletion strains, locus YPL240C, strain hsp82, stronger effect = lower value 0.986 | S. cerevisiae deletion strains, locus YPL241C, strain CIN2, stronger effect = lower value 0.992 | S. cerevisiae deletion strains, locus YPL256C, strain CLN2, stronger effect = lower value 0.954 | S. cerevisiae deletion strains, locus YPR119W, strain clb2, stronger effect = lower value 0.987 | S. cerevisiae deletion strains, locus YPR141C, strain kar3, stronger effect = lower value 0.975 | S. cerevisiae deletion strains, locus YPR163C, strain tif3, stronger effect = lower value 0.981 | S. cerevisiae deletion strains, locus YPR167C, strain met16, stronger effect = lower value 0.992 | S. cerevisiae deletion strains, strain wtn01, stronger effect = lower value 0.991 | S. cerevisiae strains, strain wild type, stronger effect = lower value 0.943

— PubChem BioAssay AID1159580 (chemical genetic matrix, 2015)
